Results reported in PubChem BioAssay (NCI).
About 83,000 compounds went through this panel and 20% of them were active in at least one assay; those are over-represented in the sample as a whole.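 Testing used 96-well plates and a 48-hour single-concentration exposure. Example: -40 means 40% of the starting cells died.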 Values without a mark were called inactive. Activity calls are given as the source filed them. How the source made its calls: active means growth percent below 10; inactive means the rest.

Tests used:
Experiment in all cases: NCI-60 one-dose screen, 48 h (100 = growth as untreated, 0 = no growth, -100 = all killed)
Conditions in all cases: 10 µM unless noted
T-47D breast = test system: T-47D breast
BT-549 breast = test system: BT-549 breast
MDA-MB-435 melanoma = test system: MDA-MB-435 melanoma
SW-620 colon = test system: SW-620 colon
MCF7 breast = test system: MCF7 breast
HCT-116 colon = test system: HCT-116 colon
HCC-2998 colon = test system: HCC-2998 colon
KM12 colon = test system: KM12 colon

Row | SMILES | growth (T-47D breast) | growth (BT-549 breast) | growth (MDA-MB-435 melanoma) | growth (SW-620 colon) | growth (MCF7 breast) | growth (HCT-116 colon) | growth (HCC-2998 colon) | growth (KM12 colon)
1 | CC(=O)NCC(=O)Nc1ccc(-c2nnc3ccccn23)nc1.CC(=O)NCC(=O)Nc1ccc(-c2nnc3ccccn23)nc1.[Pt+2] | 105% | 114% | 114% | 105% | 110% | 95.4% | 106% | 109%
2 | CN1CCN(c2ccc3nc(/N=C/c4ccc5sc(-c6ccc([N+](=O)[O-])cc6)nc5c4)sc3c2)CC1 | 96% | 92.4% | 102% | 116% | 94.7% | 107% | 101% | 105%
3 | C=C(C)C1CCC(=C)C2CCC3(C)OC12/C=C(/COC(C)=O)CCC3O (centres undefined) | 112% | 78.6% | 98.7% | 106% | 96.8% | 103% | 106% | 117%
4 | O=C1N(c2ccccc2)C(=S)N[C@]12[C@H](c1ccccc1)C1CCCN1[C@]21C(=O)NC2C=CC(Cl)=C[C@H]21 (some centres undefined) | 79.6% | 90.2% | 112% | 101% | 99.1% | 78.1% | 103% | 100%
5 | NC(N)=N/N=C(/c1ccccc1)c1ccc(N)cc1 | 107% | 72.7% | 91.2% | 111% | 97% | 115% | 103% | 112%
6 | O=C1Nc2ccccc2/C1=N/N=C/c1ccc(OC2OC(CO)C(O)C(O)C2O)cc1 (centres undefined) | 105% | 109% | 106% | 101% | 103% | 107% | 115% | 110%
7 | C/C(=N\NC(N)=S)c1nc2ccc(Cl)cc2[nH]1 | 40.5% | 74.9% | 54.6% | 41.4% | 8.53% (active) | 35.6% | 55.8% | 32.1%
8 | NC(=O)CC1(O)C=C(Br)C(=O)C(Br)=C1 | 31% | 28.8% | 32.4% | -36.1% (active) | 25.6% | -61.9% (active) | 76.3% | 109%
9 | Oc1[nH]c2ccccc2c1/C=c1/cc2c(c(-c3ccc(F)cc3)n1)=Nc1ccccc1-2 | -37.1% (active) | -31.3% (active) | -30.4% (active) | -10.6% (active) | -62.4% (active) | -61.3% (active) | -63.7% (active) | 14.6%
10 | O=[N+]([O-])c1cccc(/C=C/c2ccccn2)c1 | 37.9% | 64.8% | 98.4% | 47.7% | 7.24% (active) | 39.6% | 62.2% | 65.9%
11 | O=[N+]([O-])c1ccc(-c2cc3c(Nc4ccc(Cl)c(C(F)(F)F)c4)ncnc3s2)cc1 | -6.08% (active) | 8.01% (active) | 5.4% (active) | 16.8% | 3.55% (active) | 6.29% (active) | 19.2% | 10.9%
12 | COc1cc2c(cc1OC)-c1ccc3cc4c(cc3c1N(CCCn1ccnc1)C2)OCO4 | -18.4% (active) | 32.1% | 61.1% | 39.3% | 14% | 20% | 82.8% | 76.1%
13 | COc1cc(NC(=O)c2cc(O)c(CC=C(C)C)c(O)c2)cc2c1O[C@]1(C)CC[C@@H](O)C(C)(C)[C@H]1C2 | 7.15% (active) | 8.48% (active) | 24.2% | 14.7% | 10.5% | 23.8% | 48.7% | 31.1%
14 | CCN(CC)S(=O)(=O)c1ccc(O)c(NC(=O)c2[nH]c(C)c(C(C)=O)c2CCc2ccc(Cl)cc2)c1 | 13% | 40.5% | 43.4% | 61.5% | 43.8% | 28.1% | 76.3% | 29.8%
15 | OC(CBr)c1ccnc2ccccc12 (centres undefined) | 89.1% | 92% | 100% | 104% | 96.3% | 90.7% | 103% | 99.3%
16 | COc1ccc(-c2cc(-c3ccc(Nc4nc(Nc5ccccc5)nc(Nc5ccc(Cl)cc5)n4)cc3)nc(N)n2)cc1 | 35.5% | 82.1% | 66.6% | 80% | 22.6% | 38.1% | -7.72% (active) | 39.9%
17 | N#Cc1cnn2c(-c3ccc(Cl)cc3)nc(NCCc3ccccc3)nc12 | 50.9% | 100% | 101% | 98.1% | 79.7% | 81.5% | 106% | 88%
18 | Cc1c(C(N)=O)sc2nc(C)n(/N=c3\scc(-c4ccccc4)n3Cc3ccccc3)c(=O)c12 | 34.7% | -6.7% (active) | 12.2% | 12.5% | 17.3% | 29.1% | 57.1% | 13.6%
19 | Cc1ccc(-n2nnc(C3=NCCc4c3[nH]c3ccc(Cl)cc43)c2C)cc1 | 35.7% | 85.3% | 78% | 64.8% | 77.8% | 71.6% | 75.5% | 57.3%
20 | CN1C(=O)CCC(N2C(=O)c3cccc(NCCOCCOCCNC(=O)c4cc5c(o4)C(=O)c4ccccc4C5=O)c3C2=O)C1=O (centres undefined) | 11.1% | -95.4% (active) | -94.6% (active) | -3.3% (active) | -65% (active) | -21.9% (active) | -62.2% (active) | -11.8% (active)
21 | Cc1ccc(O)c(C(=O)c2ccccc2Cl)c1 | 108% | 93.8% | 93.2% | 98.4% | 101% | 99% | 56.2% | 116%
22 | Nc1c(-c2nc3ccccc3c(=O)[nH]2)nnn1-c1ccc(Cl)cc1 | 27.2% | 77.8% | 83.3% | 99.2% | 90% | 78.8% | 104% | 82.8%
23 | CCCCCCCC/C=C/CCCCCCCC1=NCC[N+]1(CCO)CCO | 90.5% | 98.7% | 65.1% | 71.4% | 66.5% | 59.8% | 72% | 40.4%
24 | O=[N+]([O-])c1ccccc1C(O)Cc1ccc2ccccc2n1 (centres undefined) | 88.6% | 109% | 103% | 96.7% | 83.2% | 93% | 114% | 87.6%
25 | CCNCCNc1cc(-c2ccc(C(=O)OC)cc2)c(C#N)c2nc3ccccc3n12 | 18.6% | 68.2% | 73.2% | 2.26% (active) | 53.8% | -19.5% (active) | 49% | 50.8%
26 | C=C1C(=O)O[C@H]2[C@H]1CC/C(COC(=O)/C=C\C(=O)NCc1ccc(Cn3c(=O)sn(-c4ccc(OC)cc4)c3=O)cc1)=C\CC[C@@]1(C)O[C@@H]21 | -51.6% (active) | -51.8% (active) | -65.8% (active) | -53.6% (active) | -51.4% (active) | -65.5% (active) | -75.7% (active) | -64.5% (active)
27 | O=C1CCC(N2C(=O)c3cccc(NCCCC4CCN(CCNC(=O)c5cc6c(o5)C(=O)c5ccccc5C6=O)CC4)c3C2=O)C(=O)N1 (centres undefined) | -5.59% (active) | -96.2% (active) | -97.1% (active) | -77.9% (active) | -65.4% (active) | -56.9% (active) | -96% (active) | -79.2% (active)
28 | Cc1nc(Nc2ccc(NC(=S)Nc3ccccc3)cc2)nc2nc(Nc3ccc(S(=O)(=O)O)cc3)[nH]c(=O)c12 | 87.3% | 61% | 105% | 116% | 102% | 103% | 118% | 120%
